Assay [1] concerns Human papillomavirus type 1a protein E7 (residues 44-93). Kind of assay: HPV1a E7 fragment binders on microarrays, primary screen, biochemical, small-molecule microarray, residues 44-93, 635 nm fluorescence (AID 1108).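 Note: E7 fragment applied at 1 µg/mL in TBST for 1 h at 4 C; score combines spot fluorescence with its signal to noise ratio.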 The note with it: small-molecule microarray binding, fluorescence 635 nm; higher = more signal.
The nature of assay [2]: modulators of HCV replicon luciferase signal, primary screen, HCV replication inhibitor project, Huh7 cells, luciferase reporter (AID 1109).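 Note: huh7 hepatoma cells harbouring a luciferase neomycin HCV replicon reporter; luciferase luminescence as measure of HCV replicon replication; test concentration not given here.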 As to conditions: 48 h, higher = more signal. On the technique in general: A replicon is a self-replicating genome or part of one, used to study replication in cells.
Assay [3] concerns the target Left-right determination factor 2 (Homo sapiens) (UniProt O00292). The assay can be described thus: LEFTY2 binders on small-molecule microarrays, primary screen, biochemical, small-molecule microarray, 635 nm fluorescence scan (AID 1110). As to conditions: LEFTY2 binding, higher = more signal.
In assay [4] the target is Calmodulin-1 (Homo sapiens) (UniProt P0DP23). Kind of assay: CALM1 binders on microarrays, EGTA buffer, profiling panel, biochemical, small-molecule microarray, Cy5-labelled CALM1 (AID 1111).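 Note: labelled calmodulin applied in Tris saline Tween buffer holding calcium plus EGTA and DTT.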 As to conditions: Cy5-CALM1 binding fluorescence, higher = more signal.
Assay [5] has the same target. Kind of assay: calcium-bound CALM1 binders on microarrays, profiling panel, artefact control for SMM control-protein annotation, biochemical, small-molecule microarray, Cy5-labelled CALM1, plus calcium (AID 1112).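 Note: score merges spot fluorescence with signal to noise from triplicate slides.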 The note with it: Cy5-CALM1 binding fluorescence, higher = more signal.
The nature of assay [6]: small-molecule microarray binders of probe aWnt5a, primary screen, biochemical, biotinylated probe, 635/667 nm fluorescence (AID 1113).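 Note: score merges 667 nm fluorescence intensity with signal-to-noise per printed feature.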 The note with it: higher = more signal.
A short description of assay [7]: small-molecule microarray binders of probe aShh, primary screen, biochemical, biotinylated probe, 635/667 nm fluorescence (AID 1114).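 Note: probe is biotin-labelled aShh protein from a stem cell growth factor screen; measures binding of labelled protein to compounds printed on the slide; score merges feature fluorescence at 667 nm with signal-to-noise.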 As to conditions: higher = more signal.
Assay [8] can be described thus: small-molecule microarray binders of probe aNog, primary screen, biochemical, biotinylated probe, 635/667 nm fluorescence (AID 1115).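 Note: probe is biotinylated aNog protein used at 0.15 µg/mL for 1 h at 4 C; z-score combines 667 nm fluorescence of each spot with its signal to noise.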 As to conditions: higher = more signal.
Assay [9] has as its target Torsin-1A-interacting protein 1 (Homo sapiens) (UniProt Q5JTV8). The assay can be described thus: LAP1 binders from COS7 cell lysate, primary screen, small-molecule microarray, 635/667 nm fluorescence (AID 1116). As to conditions: COS7-hLAP1 lysate binding, 635 nm fluorescence, higher = more signal.
For assay [10], the target named is Alpha-bungarotoxin (Bungarus multicinctus) (UniProt P60615). The assay can be described thus: alpha-bungarotoxin binders on microarray, profiling panel, artefact control for SMM control protein annotation, biochemical, small-molecule microarray, Alexa647 label, 635/667 nm fluorescence (AID 1117). The note with it: alpha-BTX-A647 binding fluorescence, higher = more signal.
Chain of Alpha-bungarotoxin (Bungarus multicinctus) (P60615 whole entry, looked up): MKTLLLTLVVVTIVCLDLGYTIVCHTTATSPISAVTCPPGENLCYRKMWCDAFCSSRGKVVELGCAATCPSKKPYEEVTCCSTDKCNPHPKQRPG

Chain of Left-right determination factor 2 (Homo sapiens) (O00292 whole entry, looked up): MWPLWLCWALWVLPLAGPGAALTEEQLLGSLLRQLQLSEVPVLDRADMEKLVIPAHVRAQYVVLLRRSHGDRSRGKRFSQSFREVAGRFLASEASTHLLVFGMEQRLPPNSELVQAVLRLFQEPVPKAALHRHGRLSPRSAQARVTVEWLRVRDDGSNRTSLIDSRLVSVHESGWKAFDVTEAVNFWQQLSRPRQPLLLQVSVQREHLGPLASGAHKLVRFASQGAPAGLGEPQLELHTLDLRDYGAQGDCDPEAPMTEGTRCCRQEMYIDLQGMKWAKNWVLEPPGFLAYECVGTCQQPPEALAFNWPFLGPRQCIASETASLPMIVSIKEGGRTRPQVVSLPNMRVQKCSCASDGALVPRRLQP
Chain of Torsin-1A-interacting protein 1 (Homo sapiens) (Q5JTV8 whole entry, looked up): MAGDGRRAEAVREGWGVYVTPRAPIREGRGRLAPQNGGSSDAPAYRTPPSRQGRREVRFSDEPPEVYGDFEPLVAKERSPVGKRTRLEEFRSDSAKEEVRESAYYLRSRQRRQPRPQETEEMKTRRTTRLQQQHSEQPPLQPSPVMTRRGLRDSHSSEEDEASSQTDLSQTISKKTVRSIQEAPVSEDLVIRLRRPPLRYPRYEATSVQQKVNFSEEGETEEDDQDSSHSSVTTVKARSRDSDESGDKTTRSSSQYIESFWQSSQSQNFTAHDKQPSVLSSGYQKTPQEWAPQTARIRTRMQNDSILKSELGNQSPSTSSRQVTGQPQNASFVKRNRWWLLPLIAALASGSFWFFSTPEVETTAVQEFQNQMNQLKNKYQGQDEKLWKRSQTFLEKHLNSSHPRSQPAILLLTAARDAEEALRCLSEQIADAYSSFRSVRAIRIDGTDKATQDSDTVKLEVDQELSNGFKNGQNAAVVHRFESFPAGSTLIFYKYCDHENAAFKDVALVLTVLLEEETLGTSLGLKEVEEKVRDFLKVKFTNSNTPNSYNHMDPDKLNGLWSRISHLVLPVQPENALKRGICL

For `CCOC(=O)c1ccc(NC(=O)O[C@H]2[C@H](OC(=O)Nc3ccc4c(c3)OCO4)[C@@H](OC(=O)Nc3ccc4c(c3)OCO4)[C@@H](OC)O[C@@H]2CO)cc1`, the composite z-score in assay [1] was 1.27; in assay [3], 0.48; in [4], 0.517; in assay [5] it was -0.393; in [6], 0.0321; in assay [7], -0.0664. Moreover, the composite z-score is 1.08 in assay [8], 1.52 in assay [9] and 0.908 in assay [10]. The compound also showed a z-score in assay [2] of 1.5.
With `O=C(NCCCCCNC(=O)/C(Cc1ccccc1)=N/O)OCc1ccccc1`, the composite z-score in assay [1] was -0.0938; in assay [3], 0.629; in [4], -0.503; in assay [5], -0.592; in assay [6] it was -0.0445; in assay [7] it was -0.426. Further, the values for the composite z-score in [8], in assay [9] and in assay [10] were -0.633, 0.154 and 0.269, respectively. The compound further had a z-score in assay [2] of -1.24.
For the compound `COC(=O)Cn1c(C(=O)N(C)C)cc2c1C[C@H]1CN(C(=O)c3ccccc3)[C@@](Cc3ccc(F)cc3)(C(=O)OC)[C@@H]21`, the composite z-score is 0.389 in [1]; 0.484 in [3]; 0.642 in [4]; 0.496 in assay [5]; 0.328 in [6]; 0.235 in assay [7]. Further, the composite z-score worked out at 0.715 in assay [8], 0.768 in assay [9] and 0.368 in [10]. This compound came in with a z-score in assay [2] of 0.387.
As to `CCOC(=O)C1=CC[C@@H](c2ccccc2C(F)(F)F)N(S(=O)(=O)c2ccc(C)cc2)[C@H]1c1ccc(C#N)cc1`, the composite z-score is 0.325 in assay [1]; 0.327 in assay [3]; 1.63 in assay [4]; 0.697 in assay [5]; -0.0152 in [6]; -0.283 in assay [7]. Further, the composite z-score was -0.301 in [8], 0.408 in [9] and 0.969 in assay [10]. In assay [2], this compound yielded a z-score of 0.65.
On to `CCCCO[C@H]1C[C@H]2C(I)=C[C@@H]1C(=O)[C@]21CO1`, for which the composite z-score in [1] is -0.977; in [3], 0.312; in [4] it was -0.331; in assay [5], -0.502; in assay [6], -0.0735; in assay [7] it was -0.0866. The composite z-score in assay [8] was 0.0327; in assay [9], -0.243; in assay [10], -0.0708. In addition, the z-score in assay [2] was -2.7.
As for `C=CCOC(=O)[C@H]1[C@@H]2C(=O)O[C@@H](c3ccccc3)[C@@H](c3ccccc3)N2[C@@H](c2ccc(OCCOC(=O)[C@H]3C[C@H]4C(=O)N[C@@H](CCCCNC(C)=O)C(=O)N4[C@H]3c3ccc(O)cc3)cc2)[C@]12C(=O)Nc1ccccc12`, the composite z-score in [1] is 0.94; in assay [3], 0.594; in assay [4], 1.03; in [5], 0.328; in assay [6] it was -0.124; in assay [7], 0.157. The composite z-score turned out to be 0.0322 in [8], 1.67 in assay [9] and 1.89 in assay [10]. The z-score in assay [2] was -0.103.
As to `C=CCC(OC(C)=O)[C@@H]1[C@@H](N(Cc2ccc(-c3cccc(C(F)(F)F)c3)o2)C(=O)c2ccc(C)cc2)c2cc(OCCCO)ccc2N1C(=O)c1ccc2ccccc2c1` (stereo not given in full), the composite z-score in assay [1] was -0.191; in assay [3], -0.0584; in assay [4], -0.287; in assay [5], -0.208; in assay [6], 0.0433; in [7], -0.221. Moreover, the figures for the composite z-score in [8], in assay [9] and in assay [10] were -0.347, -0.048 and -0.0213, respectively. This compound returned a z-score in assay [2] of -0.471.
On to `COc1ccc(CCNC(=O)[C@@H]2c3ccccc3C(=O)N(Cc3cc(C(F)(F)F)cc(C(F)(F)F)c3)[C@H]2c2ccc(CO)cc2)cc1`, for which the composite z-score in assay [1] was 0.867; in assay [3], -0.31; in assay [4], 0.0713; in assay [5], -0.935; in assay [6], -0.141; in assay [7] it was -0.147. Moreover, the composite z-score was -0.273 in assay [8], 0.338 in [9] and 0.795 in assay [10]. Further, the z-score in [2] was -1.06.
With `CCOC(=O)C1=CC[C@@H](c2ccc(OCc3ccccc3)c(OC)c2)N(S(=O)(=O)c2ccc(C)cc2)[C@H]1c1ccc(SC)cc1`, the composite z-score in assay [1] is 1.4; in assay [3], 0.458; in assay [4], 1.23; in assay [5], 0.298; in [6], 0.155; in assay [7], 0.0659. The figures for the composite z-score in assay [8], in assay [9] and in [10] were 1.1, 0.746 and 0.573, respectively. This compound yielded a z-score in assay [2] of -1.75.
With `COC(=O)[C@@]1(Cc2ccccc2)[C@H]2c3cc(C(=O)N(C)C)n(Cc4c(CO)[nH]cc(C)c4=O)c3C[C@H]2CN1C(=O)c1ccccc1`, the composite z-score in assay [1] is -0.0355; in assay [3], -0.0086; in [4], 0.278; in [5] it was 0.0907; in assay [6], 0.108; in assay [7] it was 0.061. The composite z-score was 1.05 in assay [8], 0.37 in assay [9] and 0.218 in assay [10]. Besides, in assay [2], the z-score was -0.898.
Turning to `O=C1O[C@H](c2ccccc2)[C@H](c2ccccc2)N2[C@H]1[C@@H](C(=O)Nc1nc3ccccc3s1)[C@]1(C(=O)Nc3ccccc31)[C@H]2c1ccc(OCCO)cc1`, the composite z-score is 1.36 in assay [1]; 0.807 in [3]; 0.504 in assay [4]; -0.302 in assay [5]; -0.16 in [6]; 0.0899 in assay [7]. For the same compound, the results for the composite z-score in assay [8], in assay [9] and in assay [10] were -0.411, 0.442 and 1.02, respectively. In assay [2], this compound displayed a z-score of -2.64.
Take `C=CCNC(=O)[C@H]1[C@@H]2C(=O)O[C@@H](c3ccccc3)[C@@H](c3ccccc3)N2[C@@H](c2ccc(O)cc2)[C@]12C(=O)Nc1ccc(C#CC3(O)CCCCCC3)cc12`: the composite z-score is 0.903 in assay [1]; 0.405 in [3]; 0.823 in assay [4]; 0.215 in assay [5]; -0.036 in assay [6]; 0.0358 in assay [7]. The results for the composite z-score in assay [8], in assay [9] and in assay [10] were 0.557, 0.854 and 0.448, respectively. Further, the z-score in assay [2] is -0.979.
In the case of `[N-]=[N+]=NCc1ccccc1[C@@H]1OC(c2ccc(OCCCO)cc2)=N[C@]1(CCS(=O)(=O)c1ccccc1)C(=O)NCC(O)CO` (stereo not given in full), the composite z-score in [1] was 0.711; in [3], -0.275; in assay [4] it was 2.14; in [5] it was 0.701; in assay [6], 0.0799; in assay [7], 0.0062. Besides, the composite z-score in assay [8] was found to be 0.975; in [9], 4.4; in assay [10], 2.17. Moreover, the z-score in assay [2] was -1.2.

The record behind these values is PubChem BioAssay.
